# Source: PubChem BioAssay (NCATS)
# Values joined by “and” are separate entries in the source; they are usually repeats but may differ in a detail not shown here. Identical values can stand only once. Inconclusive results are not listed. Entries that show only a call come without a potency. Unmarked numbers belong to inactive results. Active and inactive are the calls of the source. Calls come from the whole dose curve; as a rule, active = well fitted curve in the direction sought with a large enough effect; inconclusive = small, poorly fitted or top-dose-only effect, or another doubt; inactive = no such curve, though single readings can be large; an effect the other way counts as inactive or inconclusive. Peptide text beside a SMILES is read from it.
# How the values were obtained:
# [1] = qHTS of pediatric cancer cell lines to identify multiple opportunities for drug repurposing: Primary screen for Rh18 cells (AID 1347102); note: nearly all actives have a fitted effect of over 65% in size; note: potency is the fitted concentration of half-maximal effect
# Outline: (§1)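 Viability after 48 h compound treatment at 37C, 500-1,000 cells/well, read as ATP luminescence with CellTiter-Glo. Primary screens used 11-point (MIPE, 0.78 nM-46 µM) or 8-point (NPC, 0.59 nM-46 µM) final concentrations; follow-up screens used 11-point dilutions.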
# [2] = qHTS of pediatric cancer cell lines to identify multiple opportunities for drug repurposing: Primary screen for OHS-50 cells (AID 1347103); note: nearly all actives have a fitted effect of over 40% in size; note: potency is the fitted concentration of half-maximal effect
# Outline: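 Cells (500-1,000/well) rested 5 h, then received compounds for 48 h; metabolically active cells were measured by CellTiter-Glo luminescence. Final concentrations spanned up to 46 µM (MIPE, 11-point) or 0.59 nM-46 µM (NPC, 8-point) in primary screens, 11-point in follow-ups.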
# [3] = qHTS of pediatric cancer cell lines to identify multiple opportunities for drug repurposing: Primary screen for RD cells (AID 1347104); note: nearly all actives have a fitted effect of over 55% in size
# Outline: (§2)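 Phenotypic viability qHTS, 48 h compound exposure, CellTiter-Glo luminescence read-out; multi-concentration dosing so that potency and efficacy derive directly from the primary screen's curves.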
# [4] = qHTS of pediatric cancer cell lines to identify multiple opportunities for drug repurposing: Primary screen for control Hh wild type fibroblast cells (AID 1347106);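 note: series mostly up to about 46 µM; a drop in luminescence marks cytotoxicity and a rise apparent proliferation; nearly all actives have a fitted effect of over 55% in size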
# Outline: as §1
# [5] = qHTS of pediatric cancer cell lines to identify multiple opportunities for drug repurposing: Primary screen for Rh30 cells (AID 1347107); note: series mostly up to about 46 µM; nearly all actives have a fitted effect of over 75% in size
# Outline: as §1
# [6] = qHTS of pediatric cancer cell lines to identify multiple opportunities for drug repurposing: Primary screen for Rh41 cells (AID 1347108); note: nearly all actives have a fitted effect of over 70% in size; note: potency is the fitted concentration of half-maximal effect;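 for activity change, negative = cytotoxic: series mostly up to about 46 µM; luminescence drop marks cytotoxic hits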
# Outline: as §2
# [7] = qHTS of pediatric cancer cell lines to identify multiple opportunities for drug repurposing: Primary screen for MG 63 (6-TG R) cells (AID 1347105); note: nearly all actives have a fitted effect of over 50% in size; note: potency is the fitted concentration of half-maximal effect
# Outline: as §2
# [8] = qHTS of pediatric cancer cell lines to identify multiple opportunities for drug repurposing: Confirmatory screen for NB1643 cells (AID 1347109); note: nearly all actives have a fitted effect of over 45% in size; note: potency is the fitted concentration of half-maximal effect
# Outline: as §1
# [9] = qHTS of pediatric cancer cell lines to identify multiple opportunities for drug repurposing: Confirmatory screen for A673 cells (AID 1347110);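 note: cells exposed to compound for 48 h before the viability read; nearly all actives have a fitted effect of over 65% in size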; note: potency is the fitted concentration of half-maximal effect
# Outline: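 A673 cells seeded at 500-1,000 cells/well, rested 5 h, then dosed; primary MIPE 11-point (0.78 nM to 46 µM), NPC (0.59 nM to 46 µM); confirmatory 11-point. CellTiter-Glo luminescence after 48 h.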
# [10] = qHTS of pediatric cancer cell lines to identify multiple opportunities for drug repurposing: Confirmatory screen for BT-12 cells (AID 1347112); note: nearly all actives have a fitted effect of over 55% in size; note: potency is the fitted concentration of half-maximal effect
# Outline: as §1
smiles,measurement,setting,value
O=C(c1ccccc1)c1ccc2n1CCC2C(=O)O (configuration not stated),Potency,[1],inactive
same,Potency,[2],inactive
same,Potency,[3],inactive
same,Potency,[4],inactive
same,Potency,[5],inactive
same,Potency,[6],inactive
CCN(CCO)CCCC(C)Nc1ccnc2cc(Cl)ccc12 (configuration not stated),Potency,[1],inactive
same,"activity change, negative = cytotoxic",[2],-4.93% [at 6.18 µM]
same,"activity change, negative = cytotoxic",[3],5.84% [at 4.84 µM]
same,"activity change, negative = cytotoxic",[7],6.76% [at 4.84 µM]
same,Potency,[5],inactive
same,Potency,[6],inactive
same,Potency,[8],inactive
same,Potency,[9],inactive
same,Potency,[10],inactive
Cc1cccc(C)c1OCC(=O)N[C@@H](Cc1ccccc1)[C@@H](O)C[C@H](Cc1ccccc1)NC(=O)[C@H](C(C)C)N1CCCNC1=O,Potency,[1],inactive
same,Potency,[2],27.3 µM (active)
same,Potency,[4],inactive
same,Potency,[5],inactive
CCCCc1ccc2nc(NC(=O)OC)[nH]c2c1,Potency,[1],inactive
same,Potency,[2],15.3 nM (active) and 61.7 nM (active)
same,Potency,[8],657 nM (active)
same,Potency,[9],0.329 µM (active)
Nc1nc(N)c(N=O)c(OCC2CCCCC2)n1,Potency,[1],18.7 µM (active)
same,Potency,[2],15.3 µM (active)
same,Potency,[7],11.8 µM (active)
Nc1cc(C(Cl)=C(Cl)Cl)c(S(N)(=O)=O)cc1S(N)(=O)=O,Potency,[1],inactive
same,Potency,[2],inactive
same,Potency,[3],inactive
same,Potency,[5],inactive
same,Potency,[6],inactive
Nc1ncn([C@H]2C[C@H](O)[C@@H](CO)O2)c(=O)n1,Potency,[1],inactive
same,Potency,[2],inactive
same,Potency,[7],inactive
same,Potency,[4],inactive
same,Potency,[6],inactive
same,Potency,[8],inactive
same,Potency,[9],inactive
same,Potency,[10],inactive
Cc1cccc(CN2CCN(C(c3ccccc3)c3ccc(Cl)cc3)CC2)c1 (configuration not stated),Potency,[1],inactive
same,Potency,[2],24.6 µM (active) and 24.3 µM (active)
same,Potency,[4],inactive
same,Potency,[5],inactive
same,Potency,[6],inactive
COc1c(O)cc2c(c1O)[C@@H]1O[C@H](CO)[C@@H](O)[C@H](O)[C@H]1OC2=O,Potency,[1],inactive
same,Potency,[2],inactive
same,Potency,[3],inactive
same,Potency,[6],inactive
COC(=O)[C@H](Cc1ccccc1)NC(=O)[C@@H](N)CC(=O)O (H-Asp-Phe-OMe),Potency,[1],inactive
same,Potency,[2],inactive
same,Potency,[3],inactive
same,Potency,[5],inactive
same,Potency,[6],inactive
CCCCC(CC)COC(=O)C(C#N)=C(c1ccccc1)c1ccccc1 (configuration not stated),Potency,[1],inactive
same,Potency,[2],13.8 µM (active) and 24.3 µM (active)
same,Potency,[7],inactive
same,Potency,[4],inactive
C[C@H](Cc1ccc(O)c(O)c1)[C@@H](C)Cc1ccc(O)c(O)c1,Potency,[1],18.7 µM (active)
same,Potency,[2],24.3 µM (active)
same,Potency,[4],inactive
same,Potency,[6],11.8 µM (active)
CC[C@]1(O)C[C@H]2CN(CCc3c([nH]c4ccccc34)[C@@](C(=O)OC)(c3cc4c(cc3OC)N(C=O)[C@H]3[C@@](O)(C(=O)OC)[C@H](OC(C)=O)[C@]5(CC)C=CCN6CC[C@]43[C@@H]65)C2)C1,Potency,[1],inactive
same,Potency,[2],12.2 nM (active) and 12.3 nM (active)
same,Potency,[4],inactive
same,Potency,[5],inactive
same,Potency,[6],inactive
same,Potency,[8],10.4 nM (active) and 1.04 µM (active)
same,Potency,[9],14.7 nM (active) and 18.5 nM (active)
same,Potency,[10],36.9 nM (active) and 208 nM (active)
CC1(C)C(=O)N(CCN2CCC(C(=O)c3ccc(F)cc3)CC2)c2ccccc21,Potency,[1],inactive
same,Potency,[2],inactive
same,Potency,[3],inactive
same,Potency,[5],inactive
same,Potency,[6],inactive
Clc1ccc(C(Cn2ccnc2)OCc2c(Cl)cccc2Cl)c(Cl)c1 (configuration not stated),Potency,[1],inactive
same,Potency,[2],19.5 µM (active) and 24.3 µM (active)
same,Potency,[4],inactive
same,Potency,[5],inactive
same,Potency,[6],inactive
NNc1nncc2ccccc12,Potency,[1],inactive
same,Potency,[2],inactive
same,Potency,[3],inactive
same,Potency,[6],inactive
Cc1cc2cc3c(C)cc(=O)oc3c(C)c2o1,Potency,[1],inactive
same,Potency,[2],inactive
same,Potency,[7],inactive
same,Potency,[5],inactive
Clc1ccc(C(Cn2ccnc2)OCc2ccc(Sc3ccccc3)cc2)c(Cl)c1 (configuration not stated),Potency,[1],inactive
same,Potency,[2],inactive
same,Potency,[7],inactive
same,Potency,[4],inactive
same,Potency,[5],inactive
same,Potency,[6],inactive
same,Potency,[9],1.17 µM (active)
same,Potency,[10],29.3 µM (active)
OC(CN1CCN(c2cccc(Cl)c2)CC1)C(c1ccccc1)c1ccccc1 (configuration not stated),Potency,[1],inactive
same,Potency,[2],24.3 µM (active)
same,Potency,[4],inactive
same,Potency,[5],inactive
same,Potency,[6],inactive
Cc1nc(Nc2ncc(C(=O)Nc3c(C)cccc3Cl)s2)cc(N2CCN(CCO)CC2)n1,Potency,[1],0.0335 µM (active)
same,Potency,[2],24.3 µM (active) and 12.3 µM (active)
same,Potency,[7],0.0084 µM (active)
same,Potency,[5],inactive
same,Potency,[6],inactive
same,Potency,[9],20.8 µM (active)
same,Potency,[10],6.57 µM (active)
COc1cc(OC)c(C(=O)CCCN2CCCC2)c(OC)c1,Potency,[1],inactive
same,Potency,[2],inactive
same,Potency,[3],inactive
same,Potency,[5],inactive
same,Potency,[6],inactive
CN(C)C(=O)COC(=O)Cc1ccc(OC(=O)c2ccc(N=C(N)N)cc2)cc1,Potency,[1],inactive
same,Potency,[2],inactive
same,Potency,[3],inactive
same,Potency,[5],inactive
same,Potency,[6],inactive
CNC[C@@H](O)[C@@H](O)[C@H](O)[C@H](O)CO,Potency,[1],inactive
same,Potency,[2],inactive
same,Potency,[3],inactive
same,Potency,[4],inactive
same,Potency,[6],inactive
CC(=O)NC[C@H]1CN(c2ccc(N3CCOCC3)c(F)c2)C(=O)O1,Potency,[1],inactive
same,Potency,[2],inactive
same,Potency,[3],inactive
same,Potency,[4],inactive
same,Potency,[6],inactive
CC(C)c1ccc2oc3nc(N)c(C(=O)O)cc3c(=O)c2c1,Potency,[1],inactive
same,Potency,[2],inactive
same,Potency,[3],inactive
same,Potency,[4],inactive
same,Potency,[6],inactive
CCCCCCCCCCCCCCCCCCCCCCO,Potency,[1],inactive
same,Potency,[2],inactive
same,Potency,[3],inactive
same,Potency,[5],inactive
same,Potency,[6],inactive
Cc1ncc([N+](=O)[O-])n1CC(C)O (configuration not stated),Potency,[1],inactive
same,Potency,[2],inactive
same,Potency,[3],inactive
same,Potency,[4],inactive
same,Potency,[6],inactive
CCCOc1ccc2nc(NC(=O)OC)[nH]c2c1,Potency,[1],inactive
same,Potency,[2],61.7 nM (active) and 13.7 nM (active)
same,Potency,[4],inactive
same,Potency,[5],inactive
same,Potency,[9],1.17 µM (active)
same,Potency,[10],4.14 µM (active)
O=c1oc2cc(O)ccc2s1,Potency,[1],inactive
same,Potency,[2],inactive
same,Potency,[7],inactive
same,Potency,[4],inactive
same,Potency,[6],inactive
COC(=O)C1=C(C)NC(C)=C(C(=O)OC(C)C)C1c1cccc2nonc12 (configuration not stated),Potency,[1],inactive
same,Potency,[2],inactive
same,Potency,[3],inactive
same,Potency,[5],inactive
same,Potency,[6],inactive
CCOC(=O)C(C)Oc1cccc2c(=O)n(CC(=O)Nc3ccc4c(c3)OCCO4)ccc12 (configuration not stated),Potency,[1],inactive
same,Potency,[2],inactive
same,Potency,[3],inactive
same,Potency,[6],inactive
